Here are results for 39 molecules from PubChem BioAssay (NCATS).

Results filed as inconclusive are left out. Values without a mark were called inactive. Active and inactive are the calls of the source. Calls come from the whole dose curve.
% is set by controls: 0 for no effect and ±100 for the full control effect; potency is the fitted concentration of half-maximal effect.

The assay in a line: Primary qHTS for inhibitors of SARS-S pseudo-typed particle cell entry (AID 1479145). Note: nearly all actives have a fitted effect of over 45% in size. As to conditions: SARS-S pseudotyped particle cell entry, luciferase reporter; series mostly up to 57.1 µM; activity change, negative = inhibition: at the top concentration. On the technique in general: In qHTS, concentration-response curves come from the screen itself.
Take `CN(CCOc1ccc(CC2SC(=O)NC2=O)cc1)c1ccccn1` (centres undefined): the “activity change, negative = inhibition” value was -15.6%. As to `CCC[C@H](N[C@@H](C)C(=O)N1[C@H](C(=O)O)C[C@@H]2CCCC[C@@H]21)C(=O)OCC`, the molecule was classed as inactive. Same read-out and setting: the same measure for `O=C(O)P(=O)(O)O`: “inactive”. Consider `COC(=O)[C@@H]1CC2=CC(=O)CC[C@]2(C)[C@@]23O[C@@H]2C[C@@]2(C)[C@@H](CC[C@@]24CCC(=O)O4)[C@H]13`, for which the result was inactive.

As to `CC(C)(C)NC(=O)[C@@H]1CN(Cc2cccnc2)CCN1C[C@@H](O)C[C@@H](Cc1ccccc1)C(=O)N[C@H]1c2ccccc2C[C@H]1O`, the “activity change, negative = inhibition” value is -17.1%.

Regarding `CC(=O)O[C@]1(C(C)=O)CC[C@H]2[C@@H]3C=C(C)C4=CC(=O)CC[C@]4(C)[C@H]3CC[C@@]21C`, the “activity change, negative = inhibition” value is -15.4%.

`NC[C@H](O)c1ccc(O)c(O)c1`: the molecule was classed as inactive. With `O[C@@H]1CO[C@H]2[C@@H]1OC[C@@H]2O`, the molecule was called inactive. Take `COCCCOc1cc(C[C@@H](C[C@H](N)[C@@H](O)C[C@H](C(=O)NCC(C)(C)C(N)=O)C(C)C)C(C)C)ccc1OC`: the “activity change, negative = inhibition” value is -29%. On to `NCCC(O)(P(=O)(O)O)P(=O)(O)O`, for which the molecule was called inactive. As for `CN(C)CCOC(c1ccc(Cl)cc1)c1ccccn1` (centres undefined), the “activity change, negative = inhibition” value is -37.6%. Consider `Cc1nc(-c2ccc(OCC(C)C)c(C#N)c2)sc1C(=O)O`, for which the molecule was called inactive. Still for that read-out and setting: then `CCCc1nc2c(C)cc(-c3nc4ccccc4n3C)cc2n1Cc1ccc(-c2ccccc2C(=O)O)cc1`, with “inactive”.

For `CCCCNc1ccc(C(=O)OCCOCCOCCOCCOCCOCCOCCOCCOCCOC)cc1`, the “activity change, negative = inhibition” value was -55.4%.

Take `Cc1ccccc1N1C(=O)c2cc(S(N)(=O)=O)c(Cl)cc2NC1C` (centres undefined): the “activity change, negative = inhibition” value was -27.3%. Still for that read-out and setting: the same measure for `Nc1nc2c(ncn2COC(CO)CO)c(=O)[nH]1`: 4.95%; for `CO/N=C1\CN(c2nc3c(cc2F)c(=O)c(C(=O)O)cn3C2CC2)CC1CN` (centres undefined): -15.4%. Consider `CCOC(=O)[C@H](CCc1ccccc1)N[C@@H](C)C(=O)N1Cc2ccccc2C[C@H]1C(=O)O`, for which the “activity change, negative = inhibition” value is -34.6%. Turning to `C[C@@H]1C[C@H]2[C@@H]3CCC4=CC(=O)C=C[C@]4(C)[C@@]3(F)[C@@H](O)C[C@]2(C)[C@@]1(O)C(=O)CO`, the call was inactive.

As for `CN(N=O)C(=O)N[C@@H]1[C@@H](O)[C@H](O)[C@@H](CO)O[C@@H]1O`, the “activity change, negative = inhibition” value is -10.9%. Take `CC(C)NCC(O)c1ccc(O)c(O)c1` (centres undefined): the “activity change, negative = inhibition” value was -19.5%. Same read-out and setting: then `N[C@@H](C(=O)N[C@@H]1C(=O)N2C(C(=O)O)=C(Cl)CS[C@H]12)c1ccccc1`, with -16.1% [at 11.4 µM]. The same measure, in the same setting: the same measure for `O=c1n(CCCN2CCN(c3cccc(Cl)c3)CC2)nc2ccccn12`: -14.2%; for `Cn1cnc([N+](=O)[O-])c1Sc1ncnc2nc[nH]c12`: 1.73%; for `CC/C=C(\C(=O)N[C@@H]1C(=O)N2C(C(=O)OCOC(=O)C(C)(C)C)=C(COC(N)=O)CS[C@H]12)c1csc(N)n1`: -21.1%. Same read-out and setting: the same measure for `COc1cc(Cc2cnc(N)nc2N)cc(OC)c1OC`: -0.0342%. Turning to `CCCSc1ccc2nc(NC(=O)OC)[nH]c2c1`, the outcome was inactive. As to `CCN(CC)CCCC(C)Nc1ccnc2cc(Cl)ccc12` (centres undefined), the “activity change, negative = inhibition” value is -29% [at 26.4 µM]. Take `NNCCc1ccccc1`: the molecule was called inactive.

`CCCNC(=O)NS(=O)(=O)c1ccc(Cl)cc1`: the molecule was classed as inactive. On to `c1cnc2cc3c(cc2n1)C1CNCC3C1`, for which the “activity change, negative = inhibition” value was -33.7%. With `O=C1NC(=O)C(c2ccccc2)(c2ccccc2)N1`, the molecule was classed as inactive. For `CCOC(=O)Nc1ccc2c(c1)N(C(=O)CCN1CCOCC1)c1ccccc1S2`, the “activity change, negative = inhibition” value was -26.9%. Consider `CCCc1cc(=O)[nH]c(=S)[nH]1`, for which the “activity change, negative = inhibition” value was 4.8%. For `CC[C@@H]([C@H](C)O)n1ncn(-c2ccc(N3CCN(c4ccc(OC[C@@H]5CO[C@@](Cn6cncn6)(c6ccc(F)cc6F)C5)cc4)CC3)cc2)c1=O`, the Potency is 14.1 µM (active). For the molecule `CO/N=C(\C(=O)N[C@@H]1C(=O)N2C(C(=O)O)=C(CSc3nc(=O)c(O)nn3C)CS[C@H]12)c1csc(N)n1`, the outcome was inactive. With `Cc1ccc(NC(=O)c2ccc(CN3CCN(C)CC3)cc2)cc1Nc1nccc(-c2cccnc2)n1`, the Potency is 12.6 µM (active). For `CC(=O)SC[C@@H](C)C(=O)N1CCC[C@H]1C(=O)N[C@@H](Cc1ccccc1)C(=O)O`, the “activity change, negative = inhibition” value was -25.8%. Turning to `CCCCCOC(=O)Nc1nc(=O)n([C@@H]2O[C@H](C)[C@@H](O)[C@H]2O)cc1F`, the result was inactive.
